Assay outcomes: PubChem, National Center for Advancing Translational Sciences (NCATS)
This excerpt belongs to a sample that is enriched for hits.
G9a inh = inhibitors of human histone lysine methyltransferase G9a. AID 504332. G9a H3K9 monomethylation, AlphaScreen, 2 h. Potency, µM (highest dose often 102 µM), for the others: top-dose activity, negative = inhibition, hits mostly inhibitors. 350,000 tested, 8.8% active; note: % is set by controls: 0 for no effect and ±100 for the full control effect; nearly all actives have a fitted effect of over 75% in size
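AlphaScreen read-out: biotin-H3K9 peptide (500 nM) methylation by 20 nM enzyme with 20 uM SAM, 2 h at room temperature after 15 min compound preincubation; anti-monomethyl H3K9 antibody plus donor/acceptor beads, 10 min dark.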
12-LOX inh = inhibitors of human 12S-lipoxygenase ALOX12; 580,000 tested, 1.1% active; P18054; purified 12hLO, xylenol orange hydroperoxide absorbance; AID 1671190; Potency, µM (titrated, usually from 108 µM), for inactives: at the top dose activity change, negative = inhibition, hits mostly inhibitors; note: % is set by controls: 0 for no effect and ±100 for the full control effect
Target sequence (P18054 whole entry, looked up): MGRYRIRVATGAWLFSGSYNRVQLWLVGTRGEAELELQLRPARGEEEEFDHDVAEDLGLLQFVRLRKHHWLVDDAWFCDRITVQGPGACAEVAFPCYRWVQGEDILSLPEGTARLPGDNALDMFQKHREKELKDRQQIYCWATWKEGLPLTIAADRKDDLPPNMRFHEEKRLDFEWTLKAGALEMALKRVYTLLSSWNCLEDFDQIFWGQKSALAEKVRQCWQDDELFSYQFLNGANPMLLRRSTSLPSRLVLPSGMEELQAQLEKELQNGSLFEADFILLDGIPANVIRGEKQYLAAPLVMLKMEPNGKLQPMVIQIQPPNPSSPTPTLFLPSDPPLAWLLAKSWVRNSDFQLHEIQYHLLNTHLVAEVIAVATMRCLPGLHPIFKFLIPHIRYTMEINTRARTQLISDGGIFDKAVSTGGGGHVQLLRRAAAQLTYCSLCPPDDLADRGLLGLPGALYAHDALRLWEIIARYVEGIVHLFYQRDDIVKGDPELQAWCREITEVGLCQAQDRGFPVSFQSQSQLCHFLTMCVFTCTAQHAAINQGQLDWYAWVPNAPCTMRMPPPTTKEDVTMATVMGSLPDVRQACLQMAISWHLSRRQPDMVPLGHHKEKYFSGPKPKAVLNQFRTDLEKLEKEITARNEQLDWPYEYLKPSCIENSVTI
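Purified human 12hLO (150 nM final) in 25 mM Hepes, 0.01% Triton X-100, pH 7.0 was preincubated 15 min at room temperature with compound. Then 40 uM arachidonic acid was added, 30 min. Hydroperoxide was read by Fe-XO absorbance ratio 573/405 nm.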
GRP78 ERSR act = inducers of ER stress response in human glioma cells; Potency, µM, for inactives: top-dose activation, usual class: activators; U87-MG GRP78 promoter luciferase reporter, 16 h; 420,000 tested, 0.02% active; AID 602332; note: series mostly up to about 76 µM; % of control where 0% means no effect; nearly all actives have a fitted effect of over 35% in size
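Stably transfected U87-MG human glioma cells carrying a GRP78-based luminescent sensor were seeded at 1000 cells/well, pin-dosed with compounds and incubated 16 h. Luciferase reagent was then added, and end-point luminescence was read after 10 min at room temperature.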
VDR inh = blocks the human vitamin D receptor. VDR-SRC2-3 peptide fluorescence polarization, 2 h. Potency, µM, for the others: max response, negative = inhibition, actives largely listed as inhibitors. 400,000 tested, 0.93% active. AID 504847; note: % is set by controls: 0 for no effect and ±100 for the full control effect
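Inhibition of the VDR/SRC2-3 peptide interaction is quantified by fluorescence polarization. Compounds (23 nl, pintool) incubate with the reagents for 2 hours at ambient room temperature.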
Sfp inh = Sfp phosphopantetheinyl transferase inhibition. Q9F4F7. Biochemical Sfp PPTase activity, qHTS. Potency, µM, for the others: largest response in the series, negative = inhibition, most hits filed as inhibitors. 310,000 tested, 3.5% active. AID 1490;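 note: the enzyme is Sfp with the accession as filed and its product quenches rhodamine fluorescence; 0% = enzyme reaction without inhibitor and -100% = no enzyme wells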
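Fluorescence-quenching assay with 15 nM Sfp, 5 uM rhodamine-CoA and 12.5 uM BHQ-2-labelled ybbR peptide in pH 7.6 Hepes/MgCl2 buffer. Enzyme was pre-incubated with compound for 15 min at room temperature. Rate was taken from the 30-min fluorescence change (525/598 nm).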
Starred values were filed as active, the others as inactive; ? = inconclusive; nt = no result given; [ ] = remark or other dose. Calls come from the whole dose curve; as a rule, active = well fitted curve in the direction sought with a large enough effect; inconclusive = small, poorly fitted or top-dose-only effect, or another doubt; inactive = no such curve, though single readings can be large; an effect the other way counts as inactive or inconclusive. Potency is the fitted concentration of half-maximal effect.

SMILES	G9a inh	12-LOX inh	GRP78 ERSR act	VDR inh	Sfp inh
Cc1ccc(CNC(=O)Cn2c(C)cc3ccccc32)cc1	nt	-22%	nt	nt	nt
COc1ccc2c(c1)c(=O)oc1cc(OCC(=O)NC3CCCCC3)ccc12	11µM*	?	-1%	-2%	-9%
O=C(c1cccs1)N1CCN(Cc2cccnc2)CC1	11µM*	-16%	-2%	2%	?
Cn1c(N)c(C(=O)Nc2ccccc2)c(=O)[nH]c1=O	nt	-24%	3%	2%	nt
c1ccc(OCCOCCN2CCN(C(c3ccccc3)c3ccccc3)CC2)cc1	10µM*	?	-8%	-9%	-34%
COc1ccc(C(c2nnnn2CCc2ccccc2)N2CCN(C3CCCC3)CC2)cc1 (configuration not stated)	79µM*	?	-4%	10%	0%
CCn1ncc(CN2CC[C@H]3C(=O)NCCCCCCN(Cc4ccncc4)[C@@H]3C2)c1C	nt	123%	nt	nt	nt
O=C(CSc1nc2ccsc2c(=O)n1CC1CCC(C(=O)O)CC1)c1ccc(Cl)cc1 (configuration not stated)	56µM*	-22%	-4%	-4%	-17%
COc1ccc(/C=C2\Oc3cc(OS(C)(=O)=O)ccc3C2=O)c(OC)c1	nt	-18%	nt	nt	nt
O=C(NNC(=O)c1cccs1)c1ccco1	-4%	2%	8%	-2%	89µM*
NNC(=O)c1ccc2ccccc2n1	-1%	12%	-4%	-15%	3%
CCn1c(SCC(=O)N2CCN(c3ccccc3)CC2)nnc1-c1c[nH]c2ccccc12	-3%[59 µM]	-2%	-2%	-16%	14%
Cc1ccc(S(=O)(=O)/N=C(\N)Nc2nc(C)c3ccccc3n2)cc1	12%	0%	6%	-8%	89µM*
Cc1cc(C)cc(N2Cc3ccccc3C2)c1	10µM*	3%[57.4 µM]	-1%	8%	11%
COc1cc(OC)cc(C(=O)NC(=S)NNC(=O)[C@H]2C[C@@H]2c2ccccc2)c1	20µM*	?	13%	-5%	-9%
CCOc1cc(N2CCOCC2)c(OCC)cc1NC(=O)[C@H](C)N1C(=O)C2CC=CCC2C1=O (some centres not stated)	-3%	0%	-5%	5%	18%
Oc1ccccc1-c1n[nH]c(=S)n1Cc1ccccc1	2.8µM*	?	-4%	2%	9%
Cc1ccc[n+](CC(=O)c2ccc(NC(=O)c3ccccc3)cc2)c1	-6%	-1%	-5%	-4%	19%
CCn1nc(C(=O)Nc2ccc(S(=O)(=O)N(C)C)cc2)c2ccccc2c1=O	nt	-1%	nt	nt	nt
CCn1cc(/C=C/c2cc[n+](C)cc2)c2ccccc21	-25%[2.33 µM]	?	-4%	-2%	-8%
Cn1c(/C(C#N)=C/c2ccc(O)cc2)nc2ccccc21	nt	-24%	4%	16%	-7%
COc1cc(/C=N/Nc2nc(-c3ccc(S(=O)(=O)N(C)C)cc3)cs2)ccc1O	14µM*	0%	3%	-19%	79µM*
Nc1nc(N)c2cc(CNc3ccc(Cl)c(Cl)c3)ccc2n1	nt	5.6µM*	-14%	nt	nt
N=C1/C(=C\c2coc3ccccc3c2=O)C(=O)N=C2SC=CN12	-13%[59 µM]	20µM*	0%	-23%	-27%
Cc1c(Cl)cccc1NC(=S)NC1CC1	?	-1%	-1%	-25%	-9%
SMILES	G9a inh	12-LOX inh	GRP78 ERSR act	VDR inh	Sfp inh
C=CCN(CC=C)CC(O)CN(c1cc([N+](=O)[O-])ccc1OC)S(=O)(=O)c1ccccc1 (configuration not stated)	25%[59 µM]	1%	-4%	-12%	79µM*
CN(C)S(=O)(=O)c1ccc(S(=O)(=O)N(CC(=O)Nc2ccccc2)Cc2ccco2)cc1	-33%	0%	-2%	-8%	1%
Cc1ccc(-c2ccccc2)c(Oc2ccc(C#N)c(C#N)c2)c1	nt	4%	nt	nt	nt
N#CC1=C(SCC(=O)Nc2ccc3ccccc3c2)NC(=O)CC1c1ccccc1F (configuration not stated)	nt	4%	nt	nt	nt
Cc1ccc2[nH]cc(C(C(=O)O)N3CCN(Cc4nonc4C)CC3)c2c1 (configuration not stated)	nt	11%	nt	nt	nt
COc1ccc(Cl)cc1NC(=O)C(C)NC(c1ccccc1)c1ccccc1 (configuration not stated)	79µM*	-6%	-3%	-5%	6%
Cc1ccc(C(=O)C=Cc2ccc3c(c2)OCO3)c(C)c1	nt	-2%	11%	nt	nt
CCC(=O)Oc1cc2c(c3oc(=O)cc(-c4ccccc4)c13)CCC(C)(C)O2	nt	9%	nt	nt	nt
CCOC(=O)C1=C(C)NC(=O)NC1C (configuration not stated)	4%[12.7 µM]	11%	-3%	0%	16%
COc1ccc(OCC(=O)N/N=C/c2ccc(N(C)C)cc2)cc1	45µM*	-20%	5%	-1%	-2%
Oc1ccc(/C(Cc2ccc3ccccc3n2)=N\Nc2ccccc2)c(O)c1	7.9µM*	?	-4%	-25%	-30%
Cc1ccsc1/C=N/Nc1ccc(F)cc1F	1.3µM*	40µM*	6%	-5%	-2%
Cn1c(SCC(=O)N2CCN(c3ccccc3)CC2)nnc1-c1ccccc1	50µM*	-12%	-9%	2%	20%
CC1CCc2c(C(=O)Nc3cccc(-c4nn[nH]n4)c3)csc2C1 (configuration not stated)	50µM*	445%	6%	-18%	-13%
CCc1ccccc1OCC(=O)OCc1ccc(Cl)cc1	nt	1%	nt	nt	nt
Cc1ccc2ccc(C(Nc3ccccn3)c3ccccc3)c(O)c2n1 (configuration not stated)	14µM*	?	-3%	?	11%
CCCNC(=O)c1nnsc1S(=O)(=O)c1ccc(Cl)cc1	13µM*	-9%	-13%	?	13µM*
Cc1ccc(NCC(=O)Nc2ccc(Br)cc2)cc1C	56µM*	238%	3%	-5%	15%
O=Cc1sc(=O)n(Cc2cccc(C(=O)O)c2)c1Cl	?	-21%	-4%	79µM*	45µM*
Nc1c(C(=O)Nc2ccc(Cl)c(C(=O)O)c2)sc2nc3c(cc12)CCCC3	45µM*	-9%	-4%	-21%	5%
COc1ccc(/C=C\C(=O)NCc2ccc3c(c2)cc(C)n3C)cc1OC	45µM*	-19%	1%	2%	-8%
O=C(O)c1ccc(N/N=C/c2ccncc2)cc1	11%	-27%	-4%	1%	5%
COC(=O)C1(Cc2ccccc2)NC(c2ccccc2C)C2C(=O)N(c3ccc4c(c3)OCO4)C(=O)C21 (configuration not stated)	0.79µM*	-25%	-2%	0%	2%
Cc1ccc(-c2cc3c(=O)n(CCNC(=O)c4ccc[nH]c4=O)ccn3n2)cc1C	nt	-4%	nt	nt	nt
C[C@H](C(=O)N1Cc2ccccc2CC2(CCN(C)CC2)C1)c1ccccc1	nt	13%[6.33 µM]	nt	nt	nt
SMILES	G9a inh	12-LOX inh	GRP78 ERSR act	VDR inh	Sfp inh
COc1cc(C(=O)NCCCNc2nc3cc(C)c(C)cc3cc2C#N)cc(OC)c1OC	13%[59 µM]	-12%	-2%	-11%	79µM*
CCOc1ccc(/C=C2/SC(=O)NC2=S)cc1	?	-9%	4%	-13%	-17%
Cc1ccn2c(=O)nc(SCC(=O)OCc3ccccc3)nc2c1	1.1µM*	-2%	-2%	-4%	nt
CCC(=O)N1CCCC(CN2CCN(c3ccccn3)CC2)C1 (configuration not stated)	nt	5%	nt	nt	nt
CC(O)CNc1nc(-c2cccnc2)nc2ccccc12 (configuration not stated)	nt	71%	nt	nt	nt
CC(C)(C)c1cc[n+](-c2nc([O-])sc2C=O)cc1	12%	1%	-5%	-15%	25%
O=C(NC1CCCC1)C(c1cccnc1)N(C(=O)c1csnn1)C1CCCC1 (configuration not stated)	2%[59 µM]	13%	-2%	-15%	12%
Cc1cn2nc(C(=O)NCc3ccc(Cl)cc3)cc2c(N2CCCC2)n1	nt	33%	nt	nt	nt
